Results from PubChem BioAssay.
Calls of active or inactive are those of the source. How the calls were made is not given here.

assay: inhibition of Brca1/Bard1 split-luciferase complementation, confirmation, counter-screen for Mdm2/MdmX interaction inhibitor project, luminescence, single concentration (AID 504668); conditions: Brca1/Bard1 bimolecular luciferase complementation counterscreen, at 8 µM, hits give high values

Compound	inhibition
Cc1ccc(C(=O)N2C(CC(=O)Nc3ccc(Cl)cc3)C(=O)NC3CCCCC32)cc1 (stereo not given)	24.8% (active)
COc1ccc([C@@H]2[C@@H]3C(=O)N(C(C)(C)C)C(=O)[C@@H]3[C@]3(CC(C)C)C(=O)N(c4ccc(C(F)(F)F)cc4)C(=O)N23)cc1	35% (active)
Oc1ccc(/C=N/Nc2nc(-c3ccccc3F)nc3ccccc23)c(O)c1	31% (active)
Cc1noc(-c2ccc(C(F)(F)F)cc2)c1NC(=O)Nc1ccc(Cl)cc1	24.2% (active)
Cc1cc(Nc2cccc([N+](=O)[O-])c2)n2c(nc3ccccc32)c1C#N	30.7% (active)
O=C(c1ccc(Br)cc1)C(CN1CCOCC1)c1ccccc1 (stereo not given)	24.6% (active)
O=C(Nc1ccc(N2CCCCC2)cc1)c1ccccn1	27.9% (active)
Cc1ccc(C(=O)N/N=C/c2c(O)ccc3ccccc23)cn1	26.6% (active)
O=[N+]([O-])c1ccc(N=Nc2ccc(O)cc2O)cc1	29.5% (active)
CCOc1cc(/C=C2/NC(=O)N(CC(=O)Nc3cccc(C)c3)C2=O)ccc1OC	32.2% (active)
O=C1c2cccc3c([N+](=O)[O-])ccc(c23)C(=O)N1c1nccs1	27% (active)
Cc1ccc(C)c(NC(=S)NC(NC(=O)/C=C/c2ccccc2)C(Cl)(Cl)Cl)c1 (stereo not given)	31.4% (active)
C[C@@]12C(=O)Nc3ccccc3C(=O)N1[C@H]1c3cc(Br)ccc3OC[C@@H]1[C@@H]2c1ccccc1	30.8% (active)
O=c1c2ccccc2nc(/C=C/c2cc(Br)ccc2O)n1CCO	32.4% (active)
O=C(N/N=C/c1cc(Br)ccc1O)c1cccc(N2CCCC2=O)c1	31.4% (active)
